Screening data as filed in PubChem BioAssay.
FMDV inh: blocks foot and mouth disease virus; FMDV antiviral cell-based qHTS; Potency, µM (series often up to 57.9 µM), without a hit: at the highest dose activity change, negative = inhibition, hits mostly inhibitors; 1.2% of 410,000 active; AID 1159524; calls by dose curve; tested in HEK293T cells; further: read-out not given here; potency means the concentration at half of the fitted maximal effect; nearly all actives have a fitted effect of over 45% in size
Vaccinia Venus: inhibitors of vaccinia virus (Venus reporter). AID 720580. Vaccinia virus Venus reporter expression, fluorescence. 0.46% of 330,000 active. Potency, µM (highest dose often 36.5 µM), for the others: top-dose activity change, negative = inhibition, actives largely listed as inhibitors; calls by dose curve; tested in A549 cells; further: potency means the concentration at half of the fitted maximal effect; nearly all actives have a fitted effect of over 30% in size
HCV inhibitor: HCV inhibition; Huh7.5.1 HCVcc-Cre infection, luciferase reporter, 44 h; Potency, µM (series often up to 41.8 µM), for the others: at the highest dose activity change, negative = inhibition, hits mostly inhibitors; 3.4% of 340,000 active; AID 651820; active means well fitted inhibition curve with a large enough effect; inconclusive means small, poorly fitted or top-dose-only effect, or another doubt; inactive means no such curve, though single readings can be large or run the other way; further: potency means the concentration at half of the fitted maximal effect
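Antiviral activity was scored by luciferase reporter output from cells infected with HCVcc-Cre (~0.5 moi) in presence of compound, 44 h infection period, cells seeded 1,000/well 4 h prior.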
HCMV inh: blocks human cytomegalovirus replication | HFF cells, HCMV-luciferase reporter, 72 h; active compounds read low | activity change, negative = inhibition, % at 57.5 µM | 4.5% of 410,000 active; in the data active means activity change below about -60%; inconclusive means no clear call, values can overlap the other calls; inactive means above about -39%
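Human foreskin fibroblasts infected with luciferase-reporter HCMV at MOI 1 PFU/cell, compounds at two doses. Luciferase measured 72 h post infection; normalized to buffer-only basal and Salinomycin (10uM) controls.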
Vaccinia mCherry: inhibitors of vaccinia virus infection (mCherry reporter signal); Potency, µM (titrated, usually from 36.5 µM), without a hit: top-dose activity change, negative = inhibition, usual class: inhibitors; Vaccinia virus mCherry reporter infection, fluorescence; 0.63% of 310,000 active; AID 720579; calls by dose curve; tested in A549 cells; further: potency means the concentration at half of the fitted maximal effect; nearly all actives have a fitted effect of over 35% in size
The depositor's hits bear a star; ! = a repeat was not active; [ ] = another dose, or the depositor's remark. Hits are enriched below; roughly 7.3% of the tested compounds scored in any of these assays. On the % scale 0 is the no-effect control and ±100 the full control effect.

For Cc1ccc(C(=O)CC2(O)C(=O)N(Cc3ccccc3Cl)c3ccccc32)o1 (stereo not drawn) the results were FMDV inh -16.3%, Vaccinia Venus -15.7%, HCV inhibitor -7.5%, HCMV inh -24.5 and Vaccinia mCherry -23.6%.
`Cc1nn(C)cc1-c1csc(N)n1` gave FMDV inh 11.6%, Vaccinia Venus 7.6%, HCV inhibitor 9.6%, HCMV inh 48.1 and Vaccinia mCherry -1.2%.
Screening CN(Cc1ccc(Cl)cc1)C(=O)c1ccc(S(=O)(=O)NCc2ccco2)cc1 returned FMDV inh 25.9%, HCV inhibitor -26.9% and HCMV inh -36.7.
Screening O=C(N/N=C/c1cc([N+](=O)[O-])ccc1O)c1ccc(COc2ccc3c(c2)CCC3)o1 returned FMDV inh inconclusive, Vaccinia Venus -15.5%, HCV inhibitor -27.0%, HCMV inh -95.9* and Vaccinia mCherry inconclusive.
For CCOc1ccc(Br)cc1S(=O)(=O)Nc1cccc(S(=O)(=O)NC2=NCCC2)c1 the results were FMDV inh 33.7%, HCV inhibitor 0.5% and HCMV inh -6.2.
Cc1c(C(=O)N(C)c2cccc(C(F)(F)F)c2)sc2nc3n(c(=O)c12)CCCCC3 was read as FMDV inh -26.5%, Vaccinia Venus -5.9%[7.34 µM], HCMV inh -76.2* and Vaccinia mCherry -3.7%[7.34 µM].
`Fc1ccc(-[n+]2nc(Nc3ccccc3)sc2-c2c3ccccc3cc3ccccc23)cc1` gave FMDV inh 39.8µM*, Vaccinia Venus inconclusive, HCV inhibitor -7.6%[8.37 µM], HCMV inh -97.5* and Vaccinia mCherry -13.3%.
COC(=O)c1c(NC(=O)COc2ccc(Cl)cc2)sc2c1CC(C)(C)NC2(C)C was read as FMDV inh 18.9%, Vaccinia Venus -9.0%, HCV inhibitor 11.2µM*, HCMV inh 24.3 and Vaccinia mCherry inactive.
Screening CON(C)S(=O)(=O)c1cccc(C(=O)Nc2ccc(S(=O)(=O)NC3=NCCCCC3)cc2)c1 returned FMDV inh -24.5%, Vaccinia Venus -22.1%, HCV inhibitor inconclusive, HCMV inh inconclusive and Vaccinia mCherry -11.4%.
`OCc1nc2ccccc2n1CC(O)Cn1ccc2ccccc21` (stereo not drawn) gave FMDV inh 28.2µM*, Vaccinia Venus inconclusive, HCV inhibitor -8.4% and HCMV inh inconclusive.
`Cc1cccc(CNC(=O)c2cnc3c(-c4cccc(C)c4)c(C)nn3c2C)c1` gave FMDV inh -7.0%, Vaccinia Venus -2.4%, HCMV inh -34.3 and Vaccinia mCherry -2.2%.
Screening Oc1ccc(/C=N/Nc2ccc(C(F)(F)F)cn2)c(O)c1 returned HCMV inh -93.7*.
For COc1cc(/C=C2\C(=O)ON=C2c2ccc(Cl)cc2)ccc1O the results were FMDV inh 25.1µM*, Vaccinia Venus -12.9%, HCV inhibitor 8.0%, HCMV inh 18.5 and Vaccinia mCherry inactive.
`CC1=C(C(=O)Nc2cc(C(=O)N3CCN(c4ccc(Cl)cc4)CC3)ccc2C)SCCO1` gave FMDV inh 22.4µM*, Vaccinia Venus -4.0%, HCMV inh inconclusive and Vaccinia mCherry -6.0%.
Screening C[C@@H]1CNC(=O)c2c(C(=O)N[C@@H](Cc3c[nH]c4ccccc34)C(=O)OC(C)(C)C)ncn21 returned FMDV inh -5.5%, Vaccinia Venus -13.8%, HCMV inh -9.3 and Vaccinia mCherry -9.2%.
For COc1ccc(OCc2cc(C(=O)N3CCCC(CO)C3)no2)c2ccccc12 (stereo not drawn) the results were FMDV inh 18.3%, Vaccinia Venus -10.2%, HCV inhibitor inconclusive, HCMV inh 206.2 and Vaccinia mCherry -0.6%.
`O=C1ON=C(c2ccccc2)/C1=C/c1ccc(O)c(O)c1` gave FMDV inh inconclusive, Vaccinia Venus -18.2%, HCV inhibitor -6.9%, HCMV inh 82.4 and Vaccinia mCherry -17.4%.
CCN1CCN(S(=O)(=O)c2ccc(Cl)c(C(=O)Nc3nnc(C)s3)c2)CC1 was read as FMDV inh -5.5%, Vaccinia Venus -0.8%, HCV inhibitor 2.3%, HCMV inh -6.4 and Vaccinia mCherry -8.6%.
Screening COc1cc2ncnc(NCc3ccccc3F)c2cc1OC returned FMDV inh -23.5%, HCV inhibitor 5.3% and HCMV inh -27.9.
`COc1ccccc1OCCNC(=O)c1cc(C2CC2)nc2c1cnn2C(C)C` gave FMDV inh inconclusive, Vaccinia Venus -24.6%, HCV inhibitor 1.26µM*, HCMV inh -16.0 and Vaccinia mCherry -29.5%.
CCSc1nc2c(c(=O)n(C)c(=O)n2C)n1Cc1ccc(Cl)cc1 was read as FMDV inh inconclusive, Vaccinia Venus -3.7%, HCV inhibitor inconclusive, HCMV inh -27.5 and Vaccinia mCherry -8.7%.
`Cc1ccc(/C=N/NC(=O)c2c(C)nc3ccc(Br)cn23)cc1` gave FMDV inh 16.4%, HCV inhibitor 11.0% and HCMV inh -30.0.
CCOc1ccc(NC(=O)c2nc(S(=O)(=O)Cc3ccccc3F)ncc2Cl)cc1 was read as FMDV inh 25.1µM*, Vaccinia Venus inconclusive, HCMV inh -99.9* and Vaccinia mCherry inconclusive.
`Cc1nn(C)cc1C(C)NC(=O)c1cc(COc2cccc3cnccc23)on1` (stereo not drawn) gave FMDV inh 20µM*, Vaccinia Venus -20.1%, HCV inhibitor inconclusive, HCMV inh inconclusive and Vaccinia mCherry -19.5%.
Screening C=CCn1c(=O)c2ccccc2n2nnc(C(=O)OCC)c12 returned FMDV inh 10.2%, Vaccinia Venus -9.8%, HCV inhibitor 16.4%, HCMV inh -62.5* and Vaccinia mCherry inactive.
`CC(=O)n1cc(-c2ccncc2)c2ccccc21` gave FMDV inh -20.9%, Vaccinia Venus -17.3%, HCV inhibitor 10µM*, HCMV inh -93.6* and Vaccinia mCherry inactive.
Cc1c(NC(=O)/C(C#N)=C/c2ccccc2)c(=O)n(-c2ccccc2)n1C was read as FMDV inh -24.8%, Vaccinia Venus -9.3%, HCV inhibitor 16.2%, HCMV inh -20.9 and Vaccinia mCherry -6.7%.
Cc1nc2c(c(C)nn2-c2ccccc2)c(C)c1CCC(=O)Nc1ccccc1 was read as FMDV inh -8.5%, Vaccinia Venus -12.8%, HCMV inh 1.4 and Vaccinia mCherry -15.0%.
For Cc1ccccc1OCCCCn1cnc2ccccc21 the results were FMDV inh -23.0%, HCV inhibitor 7.94µM* and HCMV inh -68.1*.
For COc1ccc(C2=C(C)C(=O)N(Cc3ccc(C(=O)NCc4cccc(C)c4)cc3)S2(=O)=O)cc1 the results were FMDV inh -22.6%, Vaccinia Venus -24.7%, HCMV inh -20.0 and Vaccinia mCherry -17.8%.
Screening CC1(C)C[C@@H](O)[C@]2(C)CC[C@]3(C)C(=CCC4[C@@]5(C)CC[C@H](O)[C@](C)(CO)C5CC[C@]43C)[C@@H]2C1 (stereo partly drawn) returned FMDV inh -24.1%, Vaccinia Venus 4.3%, HCV inhibitor 24.3%, HCMV inh 3.6 and Vaccinia mCherry -0.2%.
COc1ccc(-c2nnc(SCC(=O)Nc3c(Cl)cc(Cl)cc3C(=O)O)o2)cc1 was read as FMDV inh -10.1%, Vaccinia Venus 3.7%, HCV inhibitor 8.2%, HCMV inh 30.2 and Vaccinia mCherry -0.4%.
`CCOC(=O)/C=c1\s/c(=C\c2ccc3cc(OC)ccc3c2)c(=O)n1CC(=O)NCc1ccc2c(c1)OCO2` gave FMDV inh 19.9%, Vaccinia Venus 6.5%, HCV inhibitor -28.9%, HCMV inh -100.0* and Vaccinia mCherry -7.7%.
CC(=O)/C(=N\Nc1ccc(Cl)cc1Cl)Sc1nnc(-c2ccccc2)n1-c1ccccc1 was read as FMDV inh -16.5%, Vaccinia Venus -8.7%, HCV inhibitor inconclusive, HCMV inh 9.3 and Vaccinia mCherry -10.0%.
